FBW7 act: human FBW7 E3 ligase activation, primary screen. AlphaScreen FBW7–phospho-cyclin E peptide binding, activator screen. AID 1259310. actives 0.13% (n = 650,000). normalized activity (activation), % at 26.1 µM. Q969H0; in the data active = normalized activity above about 1.9%;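 also: purified mutant Fbw7 with reduced substrate affinity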
Target sequence (Q969H0 whole entry, looked up): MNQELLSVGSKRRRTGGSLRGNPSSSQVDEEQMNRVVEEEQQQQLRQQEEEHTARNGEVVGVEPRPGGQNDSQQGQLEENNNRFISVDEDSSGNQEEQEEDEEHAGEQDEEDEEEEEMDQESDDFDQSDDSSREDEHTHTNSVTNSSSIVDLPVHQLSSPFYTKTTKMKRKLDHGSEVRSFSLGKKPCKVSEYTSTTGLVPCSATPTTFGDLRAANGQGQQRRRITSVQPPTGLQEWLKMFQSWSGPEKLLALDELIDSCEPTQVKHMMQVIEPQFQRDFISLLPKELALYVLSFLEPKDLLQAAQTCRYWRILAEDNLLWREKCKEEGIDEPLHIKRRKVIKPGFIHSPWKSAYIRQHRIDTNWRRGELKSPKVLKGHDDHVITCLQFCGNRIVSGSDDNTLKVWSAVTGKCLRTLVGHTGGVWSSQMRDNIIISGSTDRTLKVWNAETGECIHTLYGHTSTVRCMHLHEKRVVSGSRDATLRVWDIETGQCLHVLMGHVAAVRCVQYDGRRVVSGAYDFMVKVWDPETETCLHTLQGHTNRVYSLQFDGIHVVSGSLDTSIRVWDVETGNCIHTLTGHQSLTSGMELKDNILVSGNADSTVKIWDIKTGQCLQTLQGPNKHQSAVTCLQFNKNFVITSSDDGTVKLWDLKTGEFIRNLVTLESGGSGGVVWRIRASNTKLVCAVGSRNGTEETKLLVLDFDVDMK
TEAD-YAP inh: TEAD-YAP interaction inhibition; HEK-TIYL cells, TEAD-Gal4/YAP UAS-luciferase luminescence; actives 1.4% (n = 640,000); AID 1259422; inhibition, % at 9.12 µM; in the data active = inhibition above about 32%;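 also: 0% = median of test compound wells and 100% = reference inhibitor wells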
MITF inh: blocks human microphthalmia-associated transcription factor. AlphaScreen MITF homodimerization, bead proximity signal. AID 1259374. inhibition, % at 2.6 µM. O75030. actives 0.91% (n = 650,000); in the data active = inhibition above about 50%;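 also: 0% = vehicle wells with protein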
GPR151 ag: activators of human GPR151; PathHunter beta-arrestin GPR151 cells, luminescence; activation, % at 11.2 µM; actives 1% (n = 650,000); in the data active = activation above about 4.9%;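 also: 0% = median of compound wells and 100% = cells with positive control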
GPR151 conf act: confirmation of human GPR151 activators; shares compounds with GPR151 ag; GPR151 PathHunter beta-arrestin cells, luminescence, 90 min; % of EA-reagent control over plate median; activation, % at 11.2 µM; 6,700 tested, under 10 active; AID 1508609;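 active = mean percent activation across replicates above the confirmation screen cutoff of 4.91%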
GPR119 counter: counter-screen for GPR151 activators: effect on human GPR119 | actives 0.3% (n = 6,700) | shares compounds with GPR151 ag | GPR119 PathHunter beta-arrestin cells, luminescence, 90 min; 0 = compound-well median, 100 = enzyme-acceptor control | activation, % at 11.2 µM;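 active = mean percent activation in the counterscreen above 29.09%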;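 also: counterscreen on off-target GPR119 to flag nonselective hits from the GPR151 activator screen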
The depositor's hits bear a star; · = no result given; ! = not active in a repeat. Compounds with a hit are over-represented: about 3.5% of the library has one in this group of screens.

SMILES	FBW7 act	TEAD-YAP inh	MITF inh	GPR151 ag	GPR151 conf act	GPR119 counter
O=C(CCN1CCN(c2ccccc2)CC1)NNC(=O)CSc1ccccc1	0	7	-4	0	·	·
N/C(CC(=O)Nc1cccc(C(F)(F)F)c1)=N\O	0	0	7	1	·	·
CCS(=O)(=O)N1CCN(Cc2ccccc2Br)CC1	0	7	47	-1	·	·
COc1ccccc1NC(=O)CC1NC2CCCCC2NC1=O (configuration not stated)	0	13	7	1	·	·
O=C(c1cccc([N+](=O)[O-])c1)N1CCN(c2cccc(Cl)c2)CC1	0	13	8	1	·	·
C=CCNC(=O)C(C)N(c1ccccc1)S(C)(=O)=O (configuration not stated)	1	-2	-1	8.2*	-1	-10
CCN(CC)c1ccc2cc(C=O)c(=O)oc2c1	0	8	11	0	·	·
COc1cc(NC(=O)c2cc(Br)ccc2Cl)ccc1N1CCCC1=O	0	9	10	5.0*	1	8
CC1(c2cccc(Cc3cccc(C4(C)CCCCC4)c3O)c2O)CCCCC1	0	6	12	-2	·	·
N#CCC(=O)NCCOc1ccccc1	0	4	11	8.6*	1	1
O=C(COc1ccccc1)NC(=S)Nc1ccccn1	0	0	8	6.6*	0	2
O=C(Nc1ccc2c3c(cccc13)CC2)c1ccc(-c2ccc(Cl)cc2)o1	0	-6	14	5.1*	-1	-4
COc1ccc(-c2cn3c(C(=O)N4CCc5ccccc54)csc3n2)cc1	0	5	-8	19*	0	-2
Cc1ccc(NC(=O)C2CCN(S(=O)(=O)c3ccc(Cl)s3)CC2)cc1	0	2	-17	5.9*	-1	-15
CC(=O)c1cccc(-c2nc(C)cc(NCCN3CCOCC3)n2)c1	0	-15	-4	11*	1	-1
C=CCn1c(C)cc(C(=O)CSc2nnc(-c3ccc4c(c3)OCO4)o2)c1C	0	-6	7	2	·	·
CCOC(=O)c1cnc2c(OC)cccc2c1Nc1cccc(C(=O)O)c1	0	-3	11	5.3*	2	12
OCCCNc1cc(-c2cccc(C(F)(F)F)c2)nc(-c2cccnc2)n1	0	12	6	2	·	·
Cc1csc(NC(=O)CSc2nc(-c3ccco3)nc3c2c(=O)n(C)c(=O)n3C)n1	0	-8	-4	6.6*	0	2
O=C(CN1C(=O)C2C3C=CC(C3)C2C1=O)NCc1ccccc1 (configuration not stated)	0	2	9	-1	·	·
Cc1ccc(S(=O)(=O)NCc2ccccc2)cc1C	0	-2	8	2	·	·
c1ccc(CN2CCC(N3CCN(C4CCCC4)CC3)CC2)cc1	0	11	31	5.1*	0	6
Cc1cc(Nc2ccc(N3CCOCC3)cc2)nc(Nc2nccc3ccccc23)n1	0	81*	10	5.3*	1	23
Cc1[nH]c2ccccc2c(=O)c1Br	0	7	11	5.6*	0	7
COc1ccc(COC(=O)C2=C(C)NC3=C(C(=O)CCC3)C2c2ccc(OC)c(O)c2)cc1 (configuration not stated)	1	0	11	5.0*!	1	3
SMILES	FBW7 act	TEAD-YAP inh	MITF inh	GPR151 ag	GPR151 conf act	GPR119 counter
CNC(=O)/C=C/c1cccc(C(F)(F)F)c1	0	7	-9	6.1*	0	3
CC(C)C1CCC(C)C(OC(=O)C[n+]2cccc(C(=O)NCCO)c2)C1 (configuration not stated)	0	8	3	-1	·	·
Cc1ccc(C(=O)[C@@H]2[C@@H](c3ccsc3)C(C#N)(C#N)[C@H]3C=Cc4ccccc4N23)cc1	0	6	-4	-1	·	·
CN(C)C1=C(Nc2ccc(Cl)c(Cl)c2)C(=O)c2ccccc2C1=O	0	-3	12	-1	·	·
N#CC1=C(N)Oc2cc(O)ccc2C1C1CC=CCC1 (configuration not stated)	0	13	7	5.4*	0	2
Cc1ccc(S(=O)(=O)N2CCCCC2CCNC(=O)C(=O)NC2CCCC2)cc1 (configuration not stated)	0	4	0	4	·	·

Screening results: PubChem BioAssay, The Scripps Research Institute Molecular Screening Center
